This is an account of results in PubChem BioAssay AID652067 (The Scripps Research Institute Molecular Screening Center, 2013).

Among all 370,000 compounds or so, about 5,400 (1.5%) were called active. The list comes from a sample in which actives are over-represented; it also holds similar structures and randomly drawn compounds. A number with no mark means an inactive call.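 The calls were made as follows: active = activation above the mean of all tested compounds plus 3 SD (cut at about 5.5% in these data); inactive = the rest.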

In the experiment the test system is DAF-12 nuclear receptor (Haemonchus contortus). The experiment in a line: hcDAF-12 driven luciferase reporter activation – cell-based, luminescence, HEK293, lit1-tk-luc reporter, primary screen (AID 652067).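 Also: 100% = response to 3 µM Δ7-dafachronic acid high control.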 The conditions noted are these: HEK293 hcDAF-12 lit1-tk-luc reporter, at 6.8 µM, hits give high values.
As to `CS(=O)(=O)N1CCC2CCNC2C1` (stereo not given), the activation was -0.6%. As for `COc1ccc(C(=O)C2CN(C)CC2C(=O)c2ccc(OC)cc2)cc1` (stereo not given), the figure is 8.46% (active). As for `O=C(CCN1CCCCC1)NCC(=O)Nc1ccc(Br)cc1C(=O)c1ccccc1`, the figure is -0.6%; as for `CCCCCn1c(=O)c(C(=O)Nc2c(C)n(C)n(-c3ccccc3)c2=O)c(O)c2ccccc21`, -0.09%; as for `COc1ccc(-c2nc(CS(=O)CC(=O)N3CCC4(CC3)OCCO4)c(C)o2)cc1` (stereo not given), -0.05%. On to `CN(c1ccccc1)c1ccc([N+](=O)[O-])c2nonc12`, for which the activation is -1.36%. As for `Cc1ccc(C2CN(C)CC2C(=O)c2ccc(F)cc2)cc1` (stereo not given), the figure is 0.06%. With `COP(=O)(Sc1ccccc1)C(Cc1ccccc1)NC(=O)OCc1ccccc1` (stereo not given), the activation is -1.13%.

Consider `CCOc1ccc(C2SCC(=O)Nc3c2c(C)nn3C2CCOC(C)(C)C2)cc1` (stereo not given), for which the activation is -2.48%. The same measure for `CO[C@H]([C@H](C)/C=C/N(C)C=O)[C@@H](C)C(=O)CC[C@H](C)[C@H](O)[C@H](C)[C@H]1OC(=O)/C=C/C(C)=C/[C@H](O)[C@H](OC)C[C@@H]2C=CC[C@@H](C[C@H](OC)[C@@]3(CO3)[C@@H](OC)C[C@@H](OC)[C@@H]1C)O2`: 0.14%. As for `CCC/C(=N\O)c1c[nH]c2ccccc12`, the activation is 6.34% (active). The same measure for `CN(C)CC1CCCCC1OC(=O)c1ccc(Cl)c(Cl)c1` (stereo not given): 0.25%. The same measure for `Cc1cc(C)c2c(c1)NP(=S)(c1ccccc1)N2` (stereo not given): 4.47%; for `CNP1(NC)=Nc2nn(-c3ccccc3)c(N)c2C(c2ccccc2)=N1`: -1.95%; for `CCCCn1c(=O)c(C(=O)Nc2ccccc2Cl)c(O)c2ccccc21`: 5.68% (active).

For `COc1ccc2c(c1)NP(=S)(c1ccccc1)N2` (stereo not given), the activation is 13.1% (active). The same measure for `COc1ccc(C(=O)CC2C(=O)N(C)C(=O)N(C)C2=O)cc1`: 0.97%; for `CN1CCN(/N=C/c2c[nH]c3ccccc23)CC1`: 1.53%.

As for `Cc1ccccc1CCC[C@@H](CC1CCCCC1)CN(C)C(=O)Oc1ccccc1`, the activation was 4.88%.

Regarding `CCCCCn1c(=O)c(C(=O)NCc2ccccc2)c(O)c2ccccc21`, the activation was -0.29%.
